Reference: PubChem BioAssay
Several values for one entry are separate records, joined by “and”; a condition that tells them apart may be missing. Equal entries are not always repeated. Inconclusive results are not listed. Activity calls are given as the source filed them.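 How the source made its calls, unless noted: active means compounds whose cell count with miR-34 switched on is under 0.7 times the count with it off; inactive means the rest.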

Test: JHH-DIPG-1 glioma cell viability, MIPE5.0 library, CellTiter-Glo luminescence, qHTS (AID 1347067; cut-off not given, nearly all actives have AC50 up to about 26 µM;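 further: cells exposed to compound for 48 hours before readout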)
Conditions: JHH-DIPG-1 glioma viability, CellTiter-Glo ATP luminescence

SMILES	outcome
O=C(NCC1CCCCN1)c1cc(OCC(F)(F)F)ccc1OCC(F)(F)F (stereo not given)	inactive
Clc1ccccc1CN1CCc2sccc2C1	inactive
O=C(O)c1cn(C2CC2)c2cc(N3CCNCC3)c(F)cc2c1=O	inactive
O=S(=O)(c1cccc2cnccc12)N1CCCNCC1	inactive
NCCCC(O)(P(=O)(O)O)P(=O)(O)O	inactive
O=C(O)CCn1c2c(c3ccccc31)C[C@H](NS(=O)(=O)c1ccc(F)cc1)CC2	inactive

Test: SU-DIPG-XXV glioma cell viability, MIPE5.0 library, qHTS (AID 1347068; cut-off not given, nearly all actives have IC50 up to about 30 µM)
Conditions: not given

SMILES	outcome
O=C(NCC1CCCCN1)c1cc(OCC(F)(F)F)ccc1OCC(F)(F)F (stereo not given)	inactive
CC(C)c1c(C(=O)Nc2ccccc2)c(-c2ccccc2)c(-c2ccc(F)cc2)n1CC[C@@H](O)C[C@@H](O)CC(=O)O	inactive
Clc1ccccc1CN1CCc2sccc2C1	inactive
O=C(O)c1cn(C2CC2)c2cc(N3CCNCC3)c(F)cc2c1=O	inactive
O=S(=O)(c1cccc2cnccc12)N1CCCNCC1	inactive
NCCCC(O)(P(=O)(O)O)P(=O)(O)O	inactive
O=C(O)CCn1c2c(c3ccccc31)C[C@H](NS(=O)(=O)c1ccc(F)cc1)CC2	inactive

Test: sensitizers of A549 cells to miR-34 induction, primary screen, imaging, A549 dox-inducible miR-34, nuclei and caspase counts (AID 1347080)
Conditions: A549 miR-34 inducible, Hoechst nuclei count, 48 h; hits give low values; cell number ratio, induced over uninduced

SMILES	fold change
CC(C)c1c(C(=O)Nc2ccccc2)c(-c2ccccc2)c(-c2ccc(F)cc2)n1CC[C@@H](O)C[C@@H](O)CC(=O)O	1.27 (inactive)
CC(C)(C)CC(C)(C)c1ccc(OCCOCC[N+](C)(C)Cc2ccccc2)cc1	0.798 (inactive) and 0.823 (inactive) and 0.768 (inactive)
CN1[C@@H]2CC(OC(=O)[C@H](CO)c3ccccc3)C[C@H]1[C@@H]1O[C@@H]12 (stereo not given in full)	0.844 (inactive) and 0.894 (inactive) and 0.852 (inactive)
CC(C)n1c(/C=C/[C@@H](O)C[C@@H](O)CC(=O)O)c(-c2ccc(F)cc2)c2ccccc21	1.1 (inactive) and 1.08 (inactive)
CN(C)C(=N)N=C(N)N	0.831 (inactive) and 0.956 (inactive) and 0.958 (inactive)
O=C(O)c1cn(C2CC2)c2cc(N3CCNCC3)c(F)cc2c1=O	0.89 (inactive) and 0.772 (inactive) and 0.838 (inactive)
COc1ccc(-c2nc3ccc(C4=NNC(=O)CC4C)cc3[nH]2)cc1 (stereo not given)	0.906 (inactive)
CS(=O)(=O)c1ccc([C@@H](O)[C@@H](CF)NC(=O)C(Cl)Cl)cc1	0.925 (inactive) and 0.937 (inactive)
C[C@@H](O[C@H]1OCCN(Cc2n[nH]c(=O)[nH]2)[C@H]1c1ccc(F)cc1)c1cc(C(F)(F)F)cc(C(F)(F)F)c1	0.959 (inactive)
NCCCC(O)(P(=O)(O)O)P(=O)(O)O	1.41 (inactive) and 0.87 (inactive) and 0.867 (inactive)
CC1(C)[C@H](C(=O)O)N2C(=O)C[C@H]2S1(=O)=O	0.988 (inactive) and 0.885 (inactive) and 0.887 (inactive)
O=C(O)CCn1c2c(c3ccccc31)C[C@H](NS(=O)(=O)c1ccc(F)cc1)CC2	0.961 (inactive)
